# Laboratory results from PubChem BioAssay (NCATS).
# Records with an inconclusive call do not appear. Active and inactive are the calls of the source. Unless noted, the call rests on the fitted dose curve; in most records, active means well fitted curve in the direction sought with a large enough effect; inconclusive means small, poorly fitted or top-dose-only effect, or another doubt; inactive means no such curve, though single readings can be large; an effect the other way counts as inactive or inconclusive.
# Key:
# [1] = Primary qHTS for inhibitors of nuclear receptor binding SET domain protein 2 (NSD2) in an isogenic RCH-ACV NSD2 p.E1099K mutant (9B) (AID 1645876); conditions: RCH-ACV NSD2 E1099K (9B) viability, CellTiter-Glo, 72 h; series mostly up to 44.9 µM; further: nearly all actives have a fitted effect of over 70% in size; further: potency means the concentration at half of the fitted maximal effect; on activity change, negative = viability loss: on the % scale 0 is the no-effect control and ±100 the full control effect
# [2] = Primary qHTS for inhibitors of nuclear receptor binding SET domain protein 2 (NSD2) in an RCH-ACV wild type WT cells (2C) (AID 1645877); conditions: RCH-ACV (leukaemia line) NSD2 WT (2C) viability, CellTiter-Glo, 72 h; series mostly up to 44.9 µM; further: nearly all actives have a fitted effect of over 70% in size; further: potency means the concentration at half of the fitted maximal effect; on activity change, negative = cell killing: on the % scale 0 is the no-effect control and ±100 the full control effect
# HEK293 = experiment: Cytotoxic Profiling of Annotated Libraries Using Quantitative High-Throughput Screening (AID 1296008); conditions: Five cell lines viability, CellTiter-Glo ATP luminescence, 48-72 h; max response: stronger effect = lower value; further: nearly all actives have a fitted effect of over 60% in size; further: potency means the concentration at half of the fitted maximal effect
# Outline: (§1)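 Cells exposed to compounds for 48 or 72 hr at 37 degrees Celsius. Viability read as ATP-coupled luminescence with CellTiter-Glo after 10 min at room temperature.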
# HACAT = experiment: qHTS assay to identify novel small-molecules to repurpose for Merkel cell carcinoma treatment (AID 1296009); conditions: MCC and control cell lines, CellTiter-Glo viability, 72 h; at 44.8 µM (top of the series) unless noted; further: nearly all actives have a fitted effect of over 60% in size
# Outline: (§2)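 Cells were treated for 72 hr at 37 degree celsius with compounds in 8- or 11-point dose response. Viability was read by CellTiter-Glo luminescence, normalized to no-cell (cytotoxicity) and DMSO controls.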
# CAOV3 = experiment: Primary qHTS to identify gynecologic anti-cancer compounds using libraries of approved drugs and bioactive compounds (AID 1345084); conditions: Gynecologic cancer cell panel viability, ATPlite luminescence, 48 h; series mostly up to 57.5 µM; further: nearly all actives have a fitted effect of over 55% in size; further: potency means the concentration at half of the fitted maximal effect; on activity change, negative = cytotoxicity: on the % scale 0 is the no-effect control and ±100 the full control effect
# Outline: (§3)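 Measured: luminescence after ATPlite addition (15 min, RT). Exposure: 48 h, 37 C, 5% CO2.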
# HeLa = experiment: as above; conditions: Gynecologic cancer cell panel viability, ATPlite luminescence, 48 h; series mostly up to 57.5 µM
# Outline: as §3
# [3] = P-glycoprotein substrates identified in KB-8-5-11 adenocarcinoma cell line, qHTS therapeutic library screen (AID 1346987); conditions: KB-8-5-11 (P-gp overexpressing) viability, CellTiter-Glo, 72 h; series mostly up to 44.5 µM; further: nearly all actives have a fitted effect of over 65% in size; further: potency means the concentration at half of the fitted maximal effect
# Outline: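 KB-8-5-11, a colchicine-selected P-gp-overexpressing KB-3-1 subline, was grown without colchicine for the assay. Cells were seeded at 500 cells/well, dosed in concentration-response and incubated 72 h at 37 degree C, 5% CO2. Viability was read by CellTiter-Glo luminescence.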
# KB-3-1 = experiment: Cytotoxic Profiling of Annotated Libraries Using Quantitative High-Throughput Screening (AID 1296008); conditions: Five cell lines viability, CellTiter-Glo ATP luminescence, 48-72 h; max response: stronger effect = lower value; further: nearly all actives have a fitted effect of over 60% in size; further: potency means the concentration at half of the fitted maximal effect
# Outline: as §1
# [4] = molecular target: Cytochrome P450 2D6 (Homo sapiens) (UniProt P10635); experiment: Cytochrome P450 family 2 subfamily D member 6 (CYP2D6) small molecule antagonists: luciferase biochemical (cell-free) qHTS assay (AID 1645840; active means well fitted curve in the direction sought with a large enough effect in the repeat runs; an effect the other way counts as inactive or inconclusive; further: potency means the concentration at half of the fitted maximal effect; nearly all actives have a fitted effect of over 55% in size); conditions: P450-Glo CYP2D6 enzyme, luciferin luminescence, 1 h; series mostly up to 57.4 µM
# Sequence of Cytochrome P450 2D6 (Homo sapiens) (P10635 whole entry, looked up): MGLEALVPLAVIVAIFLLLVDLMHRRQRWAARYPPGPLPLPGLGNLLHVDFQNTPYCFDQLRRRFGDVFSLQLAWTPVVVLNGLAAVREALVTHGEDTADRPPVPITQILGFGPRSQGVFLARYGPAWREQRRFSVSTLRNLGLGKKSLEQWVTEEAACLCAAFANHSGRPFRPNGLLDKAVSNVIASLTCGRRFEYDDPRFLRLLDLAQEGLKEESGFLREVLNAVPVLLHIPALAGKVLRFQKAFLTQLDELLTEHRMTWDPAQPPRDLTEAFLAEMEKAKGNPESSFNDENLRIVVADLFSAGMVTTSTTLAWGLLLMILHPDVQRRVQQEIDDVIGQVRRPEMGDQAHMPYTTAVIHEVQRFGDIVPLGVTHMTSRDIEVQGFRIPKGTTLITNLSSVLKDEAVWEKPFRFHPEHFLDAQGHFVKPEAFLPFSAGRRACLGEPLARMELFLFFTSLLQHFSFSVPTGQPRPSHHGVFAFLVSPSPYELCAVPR
# Outline: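 P450-Glo luminescent screen: recombinant CYP2D6 enzyme–proluciferin substrate mix preincubated with compound 10 min at room temperature, then NADPH regeneration added for 1 h at room temperature. Detection reagent added for 20 min; luciferin light read as relative luminescence units.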
# SKOV3 = experiment: Primary qHTS to identify gynecologic anti-cancer compounds using libraries of approved drugs and bioactive compounds (AID 1345084); conditions: Gynecologic cancer cell panel viability, ATPlite luminescence, 48 h; series mostly up to 57.5 µM; further: nearly all actives have a fitted effect of over 55% in size; further: potency means the concentration at half of the fitted maximal effect; on activity change, negative = cytotoxicity: on the % scale 0 is the no-effect control and ±100 the full control effect
# Outline: as §3
# [5] = P-glycoprotein substrates identified in KB-3-1 adenocarcinoma cell line, qHTS therapeutic library screen (AID 1346986); conditions: KB-3-1 parental cells viability, CellTiter-Glo, 72 h; series mostly up to 93.4 µM; further: nearly all actives have a fitted effect of over 60% in size
# Outline: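 KB-3-1 parental and colchicine-selected P-gp-overexpressing KB-8-5-11 cells (colchicine omitted during assay), 500 cells/well, dosed in dose-response for 72 h at 37 °C; CellTiter-Glo luminescence. Cytotoxic: curve class -1.1 to -2.4, max response >50%, AC50 < 10 uM.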
# NIH3T3 = experiment: qHTS assay to identify novel small-molecules to repurpose for Merkel cell carcinoma treatment (AID 1296009); conditions: MCC and control cell lines, CellTiter-Glo viability, 72 h; at 44.8 µM (top of the series) unless noted; further: nearly all actives have a fitted effect of over 60% in size
# Outline: as §2
# [6] = molecular target: Cytochrome P450 2C9 (Homo sapiens) (UniProt P11712); experiment: Cytochrome P450 family 2 subfamily C member 9 (CYP2C9) small molecule antagonists: luciferase biochemical (cell-free) qHTS assay (AID 1645842; active means well fitted curve in the direction sought with a large enough effect in the repeat runs; an effect the other way counts as inactive or inconclusive; further: potency means the concentration at half of the fitted maximal effect; nearly all actives have a fitted effect of over 55% in size); conditions: P450-Glo CYP2C9 enzyme assay, luciferin luminescence; series mostly up to 57.4 µM
# Sequence of Cytochrome P450 2C9 (Homo sapiens) (P11712 whole entry, looked up): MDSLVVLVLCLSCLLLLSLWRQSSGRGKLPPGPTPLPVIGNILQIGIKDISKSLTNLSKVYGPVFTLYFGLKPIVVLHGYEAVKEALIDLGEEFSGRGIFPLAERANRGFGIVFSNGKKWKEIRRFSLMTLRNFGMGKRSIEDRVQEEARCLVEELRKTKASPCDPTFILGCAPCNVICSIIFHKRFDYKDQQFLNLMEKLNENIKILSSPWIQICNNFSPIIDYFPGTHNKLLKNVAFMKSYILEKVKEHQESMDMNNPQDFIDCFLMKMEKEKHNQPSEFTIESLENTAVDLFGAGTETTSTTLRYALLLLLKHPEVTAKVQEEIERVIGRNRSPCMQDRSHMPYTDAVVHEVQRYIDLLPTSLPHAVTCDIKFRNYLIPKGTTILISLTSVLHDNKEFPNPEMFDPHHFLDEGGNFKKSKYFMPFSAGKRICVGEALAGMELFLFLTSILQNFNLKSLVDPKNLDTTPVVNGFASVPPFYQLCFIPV
# Outline: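 Luminescence, after 20 min with luciferin detection reagent, reflected CYP2C9 turnover during a 1 h NADPH-driven reaction at 37C. Enzyme-substrate mix contained 0.4% bovine serum albumin and was preincubated with compound 10 min at room temperature.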
# [7] = molecular target: Catechol O-methyltransferase (Homo sapiens) (UniProt P21964); experiment: Confirmatory Screen for Target Class Profiling of Small Molecule Inhibitors of Methyltransferases (AID 1745852); conditions: MTase-Glo luminescence, SAH detection, recombinant enzyme; measured here: COMT max response; stronger effect = lower value
# Sequence of Catechol O-methyltransferase (Homo sapiens) (P21964 whole entry, looked up): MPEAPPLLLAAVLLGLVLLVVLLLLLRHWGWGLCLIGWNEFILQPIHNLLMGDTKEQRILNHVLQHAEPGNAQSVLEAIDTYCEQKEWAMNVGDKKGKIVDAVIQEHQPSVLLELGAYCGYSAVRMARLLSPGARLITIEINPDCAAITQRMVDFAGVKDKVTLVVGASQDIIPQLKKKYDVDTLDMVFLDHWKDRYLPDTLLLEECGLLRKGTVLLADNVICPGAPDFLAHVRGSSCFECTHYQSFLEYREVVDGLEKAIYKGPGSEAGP
# [8] = molecular target: Guanidinoacetate N-methyltransferase (Homo sapiens) (UniProt Q14353); experiment: as above; conditions: MTase-Glo luminescence, SAH detection, recombinant enzyme; activity change, negative = inhibition: at 57.3 µM (top of the series) unless noted; series mostly up to 57.3 µM
# [9] = molecular target: Nicotinamide N-methyltransferase (Homo sapiens) (UniProt P40261); experiment: as above; conditions: MTase-Glo luminescence, SAH detection, recombinant enzyme; measured here: NNMT max response; stronger effect = lower value
# Sequence of Nicotinamide N-methyltransferase (Homo sapiens) (P40261 whole entry, looked up): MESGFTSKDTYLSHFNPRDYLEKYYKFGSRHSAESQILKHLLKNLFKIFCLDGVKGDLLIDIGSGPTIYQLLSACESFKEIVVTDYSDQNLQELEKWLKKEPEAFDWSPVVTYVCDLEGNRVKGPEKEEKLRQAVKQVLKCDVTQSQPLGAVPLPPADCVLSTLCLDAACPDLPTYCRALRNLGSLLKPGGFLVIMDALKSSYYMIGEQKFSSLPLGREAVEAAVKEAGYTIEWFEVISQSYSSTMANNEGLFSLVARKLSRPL
# [10] = molecular target: Phenylethanolamine N-methyltransferase (Homo sapiens) (UniProt P11086); experiment: as above; conditions: MTase-Glo luminescence, SAH detection, recombinant enzyme; measured here: PNMT max response; stronger effect = lower value
# Sequence of Phenylethanolamine N-methyltransferase (Homo sapiens) (P11086 whole entry, looked up): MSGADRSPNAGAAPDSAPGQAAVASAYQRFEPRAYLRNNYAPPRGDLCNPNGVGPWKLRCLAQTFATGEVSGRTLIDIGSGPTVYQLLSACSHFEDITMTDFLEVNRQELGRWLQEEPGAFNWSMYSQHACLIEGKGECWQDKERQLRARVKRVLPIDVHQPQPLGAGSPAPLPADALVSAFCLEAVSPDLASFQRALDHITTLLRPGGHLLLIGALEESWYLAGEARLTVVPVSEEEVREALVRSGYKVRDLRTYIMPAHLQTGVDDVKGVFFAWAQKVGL
# [11] = qHTS drug screen for cell cycle checkpoint inhibitors in PARPi-resistant BRCA-mutant ovarian cancer cell lines. (AID 1963452; calls by dose curve); conditions: PEO1/OlaR viability, CellTiter-Glo luminescence, 96 h, stronger effect = lower value
# Outline: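 PEO1, PEO4 and PEO1/OlaR ovarian cancer cells, 600 per well, exposed 96 h at 37C to a dilution series. Viability read by CellTiter-Glo luminescence, normalized to DMSO and empty wells; activity summarized as Z-AUC.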
smiles,measurement,setting,value
CN(CC[C@H](N)CC(=O)N[C@H]1C=C[C@@H](n2ccc(N)nc2=O)O[C@@H]1C(=O)O)C(=N)N,"activity change, negative = viability loss",[1],-2.6% [at 9.23 µM] (inactive)
same,"activity change, negative = cell killing",[2],0.799% [at 9.23 µM] (inactive)
same,outcome,HEK293,inactive
same,outcome,HACAT,inactive [at 9.27 µM]
same,"activity change, negative = cytotoxicity",CAOV3,8.99% [at 11.6 µM] (inactive)
same,"activity change, negative = cytotoxicity",HeLa,9.86% [at 11.6 µM] (inactive)
COC[C@]12CN(C)C3C4[C@H](OC)[C@H]1C3(C(OC)C[C@H]2O)[C@H]1C[C@@]2(O)[C@H](OC(=O)c3ccccc3)[C@@H]1[C@]4(O)[C@@H](O)[C@@H]2OC (stereo not given in full),Potency,[3],inactive
same,Potency,[1],inactive
same,Potency,[2],inactive
same,max response,KB-3-1,-0.453% (inactive)
same,Potency,CAOV3,inactive
CCOC(=O)C1(CCc2ccccc2)CCN(Cc2ccc(NC(C)=O)cc2)CC1,Potency,[4],2.13 µM (active)
same,max response,KB-3-1,-17.7% (inactive)
same,Potency,CAOV3,inactive
same,Potency,HeLa,inactive
same,Potency,SKOV3,inactive
Cc1ccccc1C1=CCN(C)CC1,Potency,[3],inactive
same,Potency,[1],inactive
same,Potency,[2],inactive
same,max response,HEK293,-19.5% (inactive)
same,Potency,CAOV3,inactive
same,Potency,HeLa,inactive
Cc1cccc(NC(=O)c2ccc(C(F)(F)F)cc2C(=O)O)n1,Potency,[5],inactive
same,Potency,[1],inactive
same,Potency,[2],inactive
same,outcome,HACAT,inactive
C/C=C(\C)C(=O)O[C@@H]1[C@@H](C)[C@]2(O)C3C=C(C)C(=O)[C@@]3(O)CC(CO)=C[C@H]2C2C(C)(C)[C@@]21OC(=O)C(C)CC (stereo not given in full),Potency,[5],inactive
same,outcome,KB-3-1,inactive
same,outcome,HACAT,inactive [at 17.4 µM]
same,outcome,NIH3T3,inactive [at 17.4 µM]
same,Potency,CAOV3,inactive
same,Potency,HeLa,inactive
same,Potency,SKOV3,inactive
CCC1(O)CCC2C3CCC4=CC(=O)CCC4C3CCC21CC (stereo not given),Potency,[1],20.5 µM (active)
same,outcome,HACAT,inactive
same,Potency,CAOV3,inactive
same,Potency,HeLa,inactive
same,Potency,SKOV3,inactive
C[C@@H]1Cc2c(Cl)cc(C(=O)N[C@@H](Cc3ccccc3)C(=O)O)c(O)c2C(=O)O1,Potency,[1],8.98 µM (active)
same,Potency,[2],6.36 µM (active)
same,outcome,HACAT,inactive
same,Potency,CAOV3,inactive
same,Potency,SKOV3,inactive
Cc1ccc(-n2nccn2)c(C(=O)N2CCN(c3nc4cc(Cl)ccc4o3)CCC2C)c1 (stereo not given),Potency,[4],16.9 µM (active)
same,Potency,[6],1.34 µM (active)
same,Potency,[1],16.3 µM (active)
same,outcome,HACAT,inactive
same,outcome,NIH3T3,inactive
same,Potency,CAOV3,inactive
same,Potency,HeLa,inactive
CC(C)(O)/C=C/C(=O)[C@](C)(O)[C@H]1[C@H](O)C[C@@]2(C)[C@@H]3CC=C4[C@@H](C[C@H](O)C(=O)C4(C)C)[C@]3(C)C(=O)C[C@]12C,Potency,[3],0.448 µM (active)
same,Potency,[1],0.252 µM (active)
same,Potency,[2],0.142 µM (active)
same,Potency,HEK293,0.709 µM (active)
same,Potency,KB-3-1,0.448 µM (active)
same,Potency,CAOV3,0.398 µM (active)
same,Potency,HeLa,2.51 µM (active)
same,Potency,SKOV3,0.794 µM (active)
CCOC(=O)c1ccnc2cc(C(OCCN3CCCCC3)c3ccccc3Cl)sc12 (stereo not given),Potency,[1],23 µM (active)
same,Potency,[2],20.5 µM (active)
same,activity,[7],-1.68%
same,"activity change, negative = inhibition",[8],9.58%
same,activity,[9],-18.4%
same,activity,[10],-4.81%
same,max response,KB-3-1,5.4% (inactive)
same,outcome,HACAT,inactive
same,Potency,CAOV3,inactive
COc1ccc(CC2C(=O)NC(C)C(=O)N(C)C3Cc4ccc(cc4)Oc4cc(ccc4OC4OC(CO)C(O)C(O)C4O)CC(C(=O)NC(C)C(=O)NC(CCC(=O)O)C(=O)N2C)N(C)C3=O)cc1 (stereo not given),"activity change, negative = cytotoxicity",[3],-22.7% [at 9.29 µM] (inactive)
same,Potency,[1],5.48 µM (active)
same,Potency,[2],4.88 µM (active)
same,max response,KB-3-1,-29.6% (inactive)
same,outcome,HACAT,inactive [at 9.27 µM]
same,"activity change, negative = cytotoxicity",HeLa,-13.7% [at 11.6 µM] (inactive)
Cc1sc2c(c1C)C(c1ccc(Cl)cc1)=N[C@@H](CC(=O)Nc1ccc(O)cc1)c1nnc(C)n1-2,Potency,[1],0.0615 µM (active)
same,Potency,[2],0.069 µM (active)
same,Z-AUC,[11],-0.583 (inactive)
same,Z-AUC,[11]; measured here: PEO1 parental Z-AUC,-0.325
same,Z-AUC,[11]; measured here: PEO4 Z-AUC,-0.491
same,Potency,HEK293,0.39 µM (active)
same,outcome,HACAT,inactive [at 9.27 µM]
same,Potency,SKOV3,0.562 µM (active)
Cc1sc2c(c1C)C(c1ccc(Cl)cc1)=NC(CC(=O)OC(C)(C)C)c1nnc(C)n1-2 (stereo not given),Potency,[3],1.16 µM (active)
same,Potency,[1],0.183 µM (active)
same,Potency,[2],0.129 µM (active)
same,Potency,HEK293,0.651 µM (active)
CC(C)OC(=O)c1ccnc2cc(C(OCCN3CCCCC3)c3ccccc3Cl)sc12 (stereo not given),Potency,[3],20.6 µM (active)
same,Potency,[1],14.5 µM (active)
same,Potency,[2],18.3 µM (active)
same,activity,[7],3.41%
same,"activity change, negative = inhibition",[8],8.86%
same,activity,[9],-30.3%
same,activity,[10],-6.38%
same,outcome,HACAT,inactive
same,Potency,SKOV3,inactive
COc1ccc(C23CCC(=O)C=C2N(C)CC3)cc1OC (stereo not given),Potency,[3],inactive
same,Potency,[1],inactive
same,Potency,[2],inactive
same,max response,HEK293,-6.12% (inactive)
same,max response,KB-3-1,-13% (inactive)
same,Potency,CAOV3,inactive
same,Potency,SKOV3,25.1 µM (active)
COc1ccc(C(C)(C)C)cc1CN[C@H]1C2CCN(CC2)[C@H]1C(c1ccccc1)c1ccccc1,Potency,[3],18.4 µM (active)
same,Potency,[4],2.68 µM (active)
same,Potency,[6],26.8 µM (active)
same,Potency,[1],6.49 µM (active)
same,Potency,[2],6.49 µM (active)
same,Potency,HEK293,10.3 µM (active)
same,Potency,CAOV3,inactive
same,Potency,HeLa,inactive
same,Potency,SKOV3,inactive
C=C1[C@@H](O)[C@]2(O)OC[C@]34C2[C@]2(C)C(C[C@H]3OC(=O)[C@H](O)[C@@]14O)C(C)=CC(=O)[C@H]2O (stereo not given in full),Potency,[1],4.47 µM (active)
same,Potency,[2],3.17 µM (active)
same,Potency,HeLa,inactive
same,Potency,SKOV3,inactive
CC1CCCCCC(=O)c2c(O)cc(O)cc2CC(=O)O1 (stereo not given),Potency,[3],inactive
same,max response,KB-3-1,-18.6% (inactive)
same,outcome,HACAT,inactive
same,Potency,CAOV3,inactive
same,Potency,HeLa,inactive
same,Potency,SKOV3,inactive
